Bioassay records (PubChem BioAssay)
Autofluor 339 = intrinsic fluorescence of library compounds, ex339/em460 – biochemical, MLSMR library, data from DPM-DC assay, artefact control, profiling panel; hit rate 5.5% among 65,000; fluorescence fold increase at 10 µM; compound autofluorescence, ex339/em460 nm, NADH buffer; active compounds read high; 1 = no-compound wells, NADH background;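 active = at 10 µM, mean starting fluorescence two-fold or more over control wells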;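 also: signal is the first read of a kinetic run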
Spn DPM-DC inh = S. pneumoniae DPM-DC inhibitors, primary screen, biochemical, PK/LDH-coupled NADH fluorescence | hit rate 0.49% among 65,000 | purified DPM-DC | calls only at 10 µM | diphosphomevalonate decarboxylase (Streptococcus pneumoniae D39);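 active = the 320 compounds with the highest percent inhibition in the single-dose primary screen, excluding strongly autofluorescent ones, cut at about 32% in these data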;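 also: kinetic rate of NADH fluorescence loss reporting ADP formed by the decarboxylase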
Abs 340nm = compound light absorbance at 340 nm, profiling panel, artefact control, biochemical, MLSMR library, data from PS, PMK, MK assays. compound absorbance at 340 nm, fold over control. 65,000 tested, under 10 active. fold change at 10 µM;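 active = at 10 µM dose, initial 340 nm absorbance at least 2 fold that of control wells; inactive = change under 2 fold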;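 also: initial absorbance extrapolated from kinetic A340 decline of NADH oxidation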
NADH coupling = inhibitors of PK/LDH coupling enzymes, profiling panel, artefact control, biochemical, MLSMR library. AID 774, 2007. hit rate 0.02% among 65,000. coupled PK/LDH NADH assays, four targets. IC50, µM (doses to about 10 µM), for inactives: at the highest dose inhibition;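 active = single-dose screening hits from any of four coupled enzyme assays that gave an IC50 when retested across doses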;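 also: the DPM-DC format reads NADH fluorescence rather than 340 nm absorbance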
Spn MK inh = S. pneumoniae MK inhibitors, primary screen, biochemical, PK/LDH-coupled NADH absorbance; purified MK, PK/LDH-coupled NADH absorbance 340 nm; hit rate 0.48% among 65,000; mevalonate kinase [Streptococcus pneumoniae D39]; inhibition, % at 10 µM;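 active = ranked among the strongest by inhibition in the single 10 µM screen, a fixed top-ranked set picked for dose follow-up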
PMK inhibit = S. pneumoniae PMK inhibitors, primary screen, biochemical, mevalonate pathway, pilot trial included; hit rate 0.49% among 65,000; AID 539, 2006; purified PMK, PK/LDH-coupled NADH absorbance 340 nm; inhibition, % at 10 µM;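 active = top-ranked compounds by inhibition in the single 10 µM screen, taking a fixed number of the strongest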;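 also: 0% = full reaction with DMSO carrier and 100% = background rate without enzyme reaction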
Starred values were filed as active, the others as inactive; i = inactive; . = no result shown; + = active, no number. Hits are enriched below; roughly 6.8% of the tested compounds scored in any of these assays.

SMILES	Autofluor 339	Spn DPM-DC inh	Abs 340nm	NADH coupling	Spn MK inh	PMK inhibit
COc1cc(CNCc2ccc(OC)c(OC)c2OC)cc(OC)c1	1.1	i	1.1	17%	51*	0
CC(C)NC(=O)Cn1cc(C#N)c2cc(Br)ccc21	1.1	i	1	3%	8	0
O=c1c2[nH]c3ccccc3c2ncn1CCN1CCCCC1	2.1*	i	1	11%	9	5
CCCc1cc(N2CCCC2)n2nc(C)c(-c3ccccc3)c2n1	2.9*	i	1	4%	10	0
Cc1cc(-c2ccco2)c(C#N)c2nc3ccccc3n12	2.2*	.	1.3	5%	9	0
O=C1CC(c2ccccc2)C(C(=O)Nc2ccccc2F)N1 (stereo not given)	1.1	i	1	3%	3	7
CCOC(=O)Cc1c(C)nc2cc(-c3ccc(C)cc3)[nH]n2c1=O	1.9	i	1.1	5%	1	4
O=C(c1cc2c(=O)oc3ccccc3c2s1)N1CCN(c2ncccn2)CC1	1.1	i	1	6%	0	17
COc1ccc(S(=O)(=O)NCCSCc2ccco2)cc1Cl	1.1	i	1	1%	5	0
COc1ccc2nc3sc(C(=O)N4CCN(C)CC4)cc3cc2c1	2.7*	i	1	7%	0	15
COc1ccc(N(Cc2cc3cc(OC)ccc3[nH]c2=O)C(=O)c2cccnc2)cc1	2.7*	i	1.1	10%	10	4
Cc1cc(C(=O)COc2ccc3ccc(=O)oc3c2)c(C)n1Cc1cccs1	2.6*	i	1.1	13%	0	12
CCn1c(-c2ccc(N)cc2)nc2ccccc21	1.9	i	1	9%	4	0
Cc1ccc(S(=O)(=O)c2cc3c(=O)n4cccc(C)c4nc3n(CC3CCCO3)c2=N)cc1 (stereo not given)	1.5	i	1	10%	7	6
CCCCn1c(NC(=O)c2ccccc2)c(C#N)c2nc3ccccc3nc21	3.8*	.	1.1	6%	3	9
CCN(c1ccccc1)S(=O)(=O)c1ccc2[nH]cc(C(=O)N3CCOCC3)c(=O)c2c1	2.1*	.	1.1	11%	0	22
CCC(=O)Nc1ccc(NC(=O)c2ccccn2)cn1	1.1	i	1	4%	+	0
Cc1cccc(OCc2nc(C#N)c(NCCN(C)C)o2)c1	1	i	0.97	2%	8	9
CN1CCN(c2c(F)cc3c(=O)c(C(=O)O)cn4c3c2SCC4)CC1	3.8*	.	1.1	2%	3	1
O=C(NCC1COc2ccccc2O1)C1CCCN(S(=O)(=O)c2cnc[nH]2)C1 (stereo not given)	1	i	0.98	1%	7	3
FC(F)(F)c1cccc(N2CCN(Cc3cccnc3)CC2)c1	1	i	1	9%	56*	1
O=C(Nc1ccc(SC(F)F)cc1)c1ccc2nccnc2c1	1.1	i	1	0%	0	0
CCn1c(=N)c(C(=O)NC)cc2c(=O)n3cccc(C)c3nc21	3.9*	.	1	9%	4	14
CCN(CC)C(=O)CSc1nc(C)cc(-c2cccs2)c1C#N	1.1	i	1.1	10%	11	8
CN(C)c1oc(-c2ccccc2Cl)nc1C#N	2.7*	i	1.1	3%	5	11
N#Cc1nc(-c2ccco2)oc1N1CCN(c2cccc(Cl)c2)CC1	1.2	i	1	6%	12	11
O=c1c2ccccc2oc2nc(-c3ccco3)n(Cc3ccccc3)c(=O)c12	1.1	i	1.2	12%	12	17
Oc1oc(-c2ccco2)nc1C=Nc1ccccc1	1	i	1.1	4%	6	5
COc1ccc2c(-c3cccnc3)cc(=O)[nH]c2c1	2.1*	i	1	6%	3	11
CCOC(=O)N1CCC(NC(=O)CSc2cc(=O)n(C)c3ccccc23)CC1	1.7	+	1.1	38%	35	42*
